Test results reported in PMC5540273 (PLoS ONE, 2017).

Assays:
Conditions in all cases: concentration: 1 μM, replicates: in singlicate; n = 1
GRK7 = test system: GRK7
GSK3A = test system: GSK3A
GSK3B = test system: GSK3B
HASPIN = test system: T1, HASPIN
T1 construct: gene GSG2

HCK = test system: HCK
HIPK1 = test system: HIPK1
HIPK2 = test system: HIPK2
HIPK3 = test system: HIPK3
HIPK4 = test system: HIPK4
HPK1 = test system: HPK1
HUNK = test system: HUNK
ICK = test system: ICK
IGF1R = test system: IGF1R
IKK-alpha = test system: T2, IKK-alpha
T2 construct: gene CHUK

IKK-beta = test system: T3, IKK-beta
T3 construct: gene IKBKB

IKK-epsilon = test system: T4, IKK-epsilon
T4 construct: gene IKBKE

INSRR = test system: INSRR
INSR = test system: INSR
IRAK1 = test system: IRAK1
IRAK3 = test system: IRAK3
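Further: KINOMEscan kinase panel screen.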

Compound	%Inh (GRK7) [%]	%Inh (GSK3A) [%]	%Inh (GSK3B) [%]	%Inh (HASPIN) [%]	%Inh (HCK) [%]	%Inh (HIPK1) [%]	%Inh (HIPK2) [%]	%Inh (HIPK3) [%]	%Inh (HIPK4) [%]	%Inh (HPK1) [%]	%Inh (HUNK) [%]	%Inh (ICK) [%]	%Inh (IGF1R) [%]	%Inh (IKK-alpha) [%]	%Inh (IKK-beta) [%]	%Inh (IKK-epsilon) [%]	%Inh (INSRR) [%]	%Inh (INSR) [%]	%Inh (IRAK1) [%]	%Inh (IRAK3) [%]
Fc1cc(Cl)ccc1Nc1ccnc2cc(-c3ccc(CN4CCCCC4)o3)ccc12 [GW560116]	0	0	0	32	0	0	0	1	0	14	9	0	24	0	0	20	0	0	22	0
O=c1cc(N2CCOCC2)nc2n(Cc3cccc(Cl)c3Cl)ccn12 [GSK2286295]	0	8	12	1	0	13	0	14	28	31	0	3	12	0	25	10	0	5	0	3
CC1=C(C(=O)Nc2cc3cn[nH]c3cc2F)C(c2ccc(C(F)(F)F)cc2)CC(=O)N1 (centres unmarked) [GSK429286]	0	10	24	0	0	0	0	13	0	29	20	13	0	0	56	5	0	0	31	5
Cc1cccc(-c2nc(C)cc(Nc3ccncc3)n2)n1 [GSK257997]	0	27	17	31	0	0	0	7	0	34	7	0	5	0	13	12	0	3	0	0
CN1C(=O)C(Nc2ccc(Cl)c(C(=O)O)c2)=C(c2ccc(Cl)cc2)C1=O [SB-404290]	0	6	33	21	17	19	8	34	11	0	32	20	0	0	17	0	14	0	0	0
COC(=O)c1c(-c2ccccc2)c2cc(C(=O)O)ccc2c(=O)n1Cc1ccccc1	0	0	0	31	0	14	0	0	0	0	43	0	4	0	0	0	7	0	18	0
Cc1ccc(-c2cc(-c3c[nH]nc3-c3ccccn3)ccn2)cc1 [GW684088]	0	22	2	35	0	7	0	1	0	24	1	0	36	0	0	9	0	0	0	7
CCn1c(-c2cccnc2O)nc2cnccc21 [SB-736715]	0	0	0	0	0	11	0	0	0	4	0	0	0	0	0	0	0	0	0	0
COc1cc2nccc(Nc3ccc(NC(=O)c4ccc(C)cc4)c(O)c3)c2cc1OC.Cl [GW440132]	0	4	0	0	0	6	0	0	3	24	28	0	0	0	3	0	0	0	0	14
Cl.O=C(Nc1cccc(-c2nn3ncccc3c2-c2ccnc(Nc3cccnc3)n2)c1)c1c(F)cccc1F [GSK312879]	0	48	25	0	52	0	0	11	0	31	0	10	25	30	31	0	9	11	28	0
